High-throughput results (PubChem BioAssay)
Shn3 inh set2: reduces Shn3 3'UTR luciferase signal in osteoblasts; Clone20 osteoblast Shn3 3'UTR firefly luciferase, 24 h; inhibition, % at 12.5 µM; 360,000 tested, 0.52% active; AID 588674;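 active means mean inhibition of at least 75% with every replicate also reaching 75%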
HIF-2a block: HIF-2a inhibition. 786-0 RCC cells HIF-2a reporter, luciferase luminescence, overnight. inhibition, % at 18.8 µM. 360,000 tested, 0.72% active. AID 624352;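 active means inhibition of the luminescence signal of 40% or more relative to plate controls, in a single-dose primary screen at 18.75 µM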
LMP1 NFkB inh: inhibitors of Epstein-Barr LMP1-induced NF-kappaB reporter | 350,000 tested, 0.69% active | inhibition, % at 12.5 µM | LMP1-induced NF-kappaB luciferase reporter cells, luminescence | AID 504558; in the data active means inhibition above about 41%
TROY signal inh: blocks TROY-dependent signaling in reporter cells. 360,000 tested, 0.98% active. inhibition, % at 10 µM. AID 1347056. Q293 LMP1-TROYcd NF-kB luciferase reporter, 4 h;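 active means compounds whose plate-normalised and pattern-corrected inhibition of the luciferase reporter signal at the single screening dose is 50% or more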
TRPM1 prom inh: inhibitors of MITF-driven TRPM1 promoter in melanoma cells. SK-MEL-5 TRPM1 promoter luciferase, 24 h. inhibition, % at 12.5 µM. 330,000 tested, 0.83% active. AID 488899;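 active means mean inhibition across replicates of 60% or more, whatever share of single replicates reaches that level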
TWEAK-Fn14 inh: TWEAK-Fn14 signaling inhibition; 360,000 tested, 2% active; inhibition, % at 10 µM; TWEAK-stimulated Fn14 reporter cells, luciferase luminescence, 8 h; AID 1159606; in the data active means inhibition above about 50%
A number is an active result. The list is not random: actives were taken first. Their share in the collection is about 3.4%.

How did OC1(c2ccccc2)CC(c2ccccc2)c2ccccc2O1 (stereo unspecified) do in these assays?
Shn3 inh set2: inactive; HIF-2a block: inactive; LMP1 NFkB inh: inactive; TROY signal inh: 50; TRPM1 prom inh: inactive; TWEAK-Fn14 inh: inactive

How did COC(=O)c1ccc(CSc2nc3c(c(=O)n2-c2ccc(C)cc2)SCC3)o1 do in these assays?
Shn3 inh set2: inactive; HIF-2a block: inactive; LMP1 NFkB inh: 70.4; TROY signal inh: inactive; TRPM1 prom inh: inactive; TWEAK-Fn14 inh: inactive

Results for CCOC1=C2[C@@H](CN(S(=O)(=O)c3ccc(C)cc3)[C@H]2c2ccccc2F)[C@H]2C(=O)N(CC)C(=O)[C@H]2C1 ?
Shn3 inh set2: inactive; HIF-2a block: inactive; TROY signal inh: inactive; TWEAK-Fn14 inh: inactive

How did CCOc1ccc(N(C)S(=O)(=O)c2ccc(C)c(C(=O)OCC(=O)c3c[nH]c4ccccc34)c2)cc1 do in these assays?
Shn3 inh set2: inactive; HIF-2a block: inactive; LMP1 NFkB inh: inactive; TROY signal inh: inactive; TRPM1 prom inh: inactive; TWEAK-Fn14 inh: 78.8

What do the screens show for `O=C(CSc1nnc(-c2ccccc2)o1)c1nnc(-c2ccccc2)o1`?
Shn3 inh set2: inactive; HIF-2a block: inactive; LMP1 NFkB inh: inactive; TROY signal inh: inactive; TRPM1 prom inh: inactive; TWEAK-Fn14 inh: inactive

Results for CN(CC(=O)Nc1cccc(F)c1)C(=O)c1cc([N+](=O)[O-])ccc1N1CCCCC1 ?
Shn3 inh set2: inactive; HIF-2a block: inactive; LMP1 NFkB inh: inactive; TROY signal inh: inactive; TRPM1 prom inh: inactive; TWEAK-Fn14 inh: inactive

Results for COc1ccccc1Nc1ccc2nonc2c1[N+](=O)[O-] ?
Shn3 inh set2: inactive; HIF-2a block: inactive; LMP1 NFkB inh: inactive; TROY signal inh: inactive; TWEAK-Fn14 inh: 89

Results for COc1nc(Nc2nc3ccccc3c(=O)[nH]2)nc2ccc(C)cc12 ?
Shn3 inh set2: inactive; HIF-2a block: inactive; LMP1 NFkB inh: 50; TROY signal inh: inactive; TRPM1 prom inh: inactive; TWEAK-Fn14 inh: 55

Results for NC(=S)N=Nc1ccc(NN=C(N)N)cc1 ?
Shn3 inh set2: inactive; HIF-2a block: inactive; LMP1 NFkB inh: 86; TROY signal inh: inactive; TRPM1 prom inh: inactive; TWEAK-Fn14 inh: inactive

How did CC(C)(C)c1ccc(C(=O)NC(=S)Nc2nc3c(s2)CCCC3)cc1 do in these assays?
Shn3 inh set2: inactive; HIF-2a block: inactive; LMP1 NFkB inh: inactive; TROY signal inh: 83.5; TRPM1 prom inh: inactive; TWEAK-Fn14 inh: 81.6

How did CCN(CC)S(=O)(=O)c1ccc(C)c(NC(=O)CNc2cccc(S(=O)(=O)N3CCCC3)c2)c1 do in these assays?
Shn3 inh set2: inactive; HIF-2a block: inactive; LMP1 NFkB inh: inactive; TROY signal inh: inactive; TRPM1 prom inh: inactive; TWEAK-Fn14 inh: inactive

What do the screens show for `O=C1c2cccc(OCC(=O)N3CCCc4ccccc43)c2CCN1Cc1ccc(Br)cc1`?
Shn3 inh set2: inactive; HIF-2a block: inactive; LMP1 NFkB inh: inactive; TROY signal inh: inactive; TRPM1 prom inh: inactive; TWEAK-Fn14 inh: 79.4

How did CC(C)(C)c1nn(-c2ccccc2)c2[nH]c(=O)c(CNCc3ccc4c(c3)OCO4)cc12 do in these assays?
Shn3 inh set2: inactive; HIF-2a block: inactive; LMP1 NFkB inh: inactive; TROY signal inh: inactive; TRPM1 prom inh: 66.5; TWEAK-Fn14 inh: inactive

Results for Cc1ccc(CC(C)(O)CC(C)(O)Cc2ccc(C)cc2)cc1 (stereo unspecified) ?
Shn3 inh set2: inactive; HIF-2a block: inactive; LMP1 NFkB inh: inactive; TROY signal inh: inactive; TWEAK-Fn14 inh: inactive

How did Fc1ccc(Nc2ccc3ccccc3n2)c(F)c1 do in these assays?
Shn3 inh set2: inactive; HIF-2a block: inactive; LMP1 NFkB inh: inactive; TROY signal inh: inactive; TRPM1 prom inh: inactive; TWEAK-Fn14 inh: 51.9

Results for O=c1cnc2ccccc2n1Cc1ccc(Br)cc1 ?
Shn3 inh set2: inactive; HIF-2a block: inactive; LMP1 NFkB inh: inactive; TROY signal inh: inactive; TRPM1 prom inh: inactive; TWEAK-Fn14 inh: inactive

How did Cc1cccc(NC(=O)Nc2ccccc2)n1 do in these assays?
Shn3 inh set2: inactive; HIF-2a block: inactive; LMP1 NFkB inh: inactive; TROY signal inh: inactive; TRPM1 prom inh: inactive; TWEAK-Fn14 inh: inactive

Results for N=C(N)n1ncc2c1CCCC2=O ?
HIF-2a block: inactive; TROY signal inh: inactive; TWEAK-Fn14 inh: inactive

Results for COc1ccc(CN2CCC(n3nccc3NC(=O)C3CC3)CC2)cc1O ?
Shn3 inh set2: inactive; HIF-2a block: inactive; LMP1 NFkB inh: inactive; TROY signal inh: inactive; TRPM1 prom inh: inactive; TWEAK-Fn14 inh: inactive

Results for COc1cc(/C=N/NC(=O)c2cc(-c3ccc4c(c3)OCO4)n[nH]2)ccc1O ?
Shn3 inh set2: inactive; HIF-2a block: inactive; LMP1 NFkB inh: inactive; TROY signal inh: inactive; TRPM1 prom inh: inactive; TWEAK-Fn14 inh: 51.1

What do the screens show for `Cc1ccc(NC(=O)CN(C)CC(=O)Nc2cccc(F)c2)cc1S(=O)(=O)N1CCCCCC1`?
Shn3 inh set2: inactive; HIF-2a block: inactive; LMP1 NFkB inh: inactive; TROY signal inh: 50.4; TRPM1 prom inh: inactive; TWEAK-Fn14 inh: 50.3

What do the screens show for `CCCCN(C)C(=O)c1cc2cc3ccc(OC)cc3nc2s1`?
Shn3 inh set2: inactive; HIF-2a block: inactive; LMP1 NFkB inh: inactive; TROY signal inh: inactive; TRPM1 prom inh: inactive; TWEAK-Fn14 inh: 74.1

How did O=C(Nc1cc(Sc2nc3ccccc3s2)cc([N+](=O)[O-])c1)c1ccccc1 do in these assays?
Shn3 inh set2: inactive; HIF-2a block: inactive; LMP1 NFkB inh: inactive; TROY signal inh: inactive; TRPM1 prom inh: inactive; TWEAK-Fn14 inh: 63

What do the screens show for `NS(=O)(=O)c1cccc(NC(=O)c2ccccc2NS(=O)(=O)c2ccc(F)cc2)c1`?
Shn3 inh set2: inactive; HIF-2a block: inactive; LMP1 NFkB inh: inactive; TROY signal inh: inactive; TRPM1 prom inh: inactive; TWEAK-Fn14 inh: inactive

How did COC1(OC)C(/C=C/c2ccc(Cl)cc2)C(C#N)(C#N)C1(OC)OC (stereo unspecified) do in these assays?
Shn3 inh set2: inactive; HIF-2a block: inactive; LMP1 NFkB inh: inactive; TROY signal inh: inactive; TRPM1 prom inh: inactive; TWEAK-Fn14 inh: 77

Results for COc1ccccc1C(=O)NCCn1cc(SCC(=O)Nc2cc(C)on2)c2ccccc21 ?
Shn3 inh set2: inactive; HIF-2a block: inactive; LMP1 NFkB inh: inactive; TROY signal inh: inactive; TRPM1 prom inh: inactive; TWEAK-Fn14 inh: inactive

What do the screens show for `CCS(=O)(=O)N1Cc2ccccc2CC1C(=O)N(C)CC(=O)Nc1cccc(F)c1` (stereo unspecified)?
Shn3 inh set2: inactive; HIF-2a block: inactive; LMP1 NFkB inh: inactive; TROY signal inh: 58.5; TRPM1 prom inh: inactive; TWEAK-Fn14 inh: inactive

Results for Cc1ccccc1N(CC(=O)NC1CCCCC1)C(=O)CCCC(=O)Nc1ccccn1 ?
Shn3 inh set2: inactive; HIF-2a block: inactive; LMP1 NFkB inh: inactive; TROY signal inh: inactive; TRPM1 prom inh: inactive; TWEAK-Fn14 inh: inactive

What do the screens show for `COc1cc(/C=C2\CC/C(=C\c3cc(OC)c(O)c(OC)c3)C2=O)cc(OC)c1O`?
Shn3 inh set2: inactive; HIF-2a block: inactive; LMP1 NFkB inh: inactive; TROY signal inh: inactive; TRPM1 prom inh: 67.6; TWEAK-Fn14 inh: 79.5

How did CN(C)C1=NCCN1CCC1CCCCC1 do in these assays?
Shn3 inh set2: inactive; HIF-2a block: inactive; LMP1 NFkB inh: inactive; TROY signal inh: inactive; TRPM1 prom inh: inactive; TWEAK-Fn14 inh: inactive
